From PubChem BioAssay AID463173 (ICCB-Longwood Screening Facility, Harvard Medical School, 2010)
The whole screen tested about 52,000 compounds, of which about 1,700 (3.3%) were called active. Cut-off read from the data, not from the text of the source: active = survival mostly below about 52% (no sharp cut-off); inactive = mostly above about 56%. Only a selection was taken, and actives are over-represented in it overall.

The molecules below were run on Wild type (assay: S. aureus survival, RN4220 and DeltatarO strains – OD600, teichoic acid synthesis inhibitors, primary screen (AID 463173)). Settings: S. aureus RN4220 wild type/DeltatarO growth, OD600, 18 h, active compounds read low, concentration not given here.

SMILES	survival
O=c1c2ccccc2nc(/C=C\c2ccc(F)cc2)n1-c1ccccc1F	71% (inactive)
Cc1ccc(NC(=O)N(Cc2ccc3c(c2)OCO3)C2CCN(Cc3ccccc3)CC2)cc1C	-1% (active)
CCc1cc2c(s1)NC(=O)CN=C2c1cccs1	112% (inactive)
O=C(CN1C(=O)CN=C(c2ccccc2)c2ccccc21)Nc1cccc(C(F)(F)F)c1	48% (inactive)
Cc1ccc(NC(=O)N(Cc2ccc3c(c2)OCO3)C2CCN(Cc3ccccc3)CC2)cc1F	76% (inactive)
N#Cc1cc2c(nc1SCC(=O)Nc1ccc(C(F)(F)F)cc1)C1CCN2CC1	0% (active)
COc1ccc(NC(=O)CCc2nc(C3=CCN(Cc4cccc(Cl)c4)CC3)no2)cc1OC	76% (inactive)
CC(C)(C)c1ccc(C(=O)Nc2ccc(Cl)cc2C(=O)c2ccccc2)cc1	3% (active)
COC(=O)c1ccc(NC(=O)c2cccn(Cc3ccccc3C)c2=O)cc1	88% (inactive)
O=S1(=O)N(Cc2ccccc2)CCCN1Cc1cccc(Cl)c1	78% (inactive)
Cc1cccc(-n2c(/C=C/c3c(C)[nH]c4ccccc34)nc3ccccc3c2=O)c1	108% (inactive)
COc1ccccc1-n1c(/C=C/c2ccccc2)nc2ccccc2c1=O	80% (inactive)
N#Cc1cc2c(nc1SCC(=O)Nc1cccc(C(F)(F)F)c1)C1CCN2CC1	0% (active)
O=C(Nc1ccc(Br)cc1C(=O)c1ccccc1)c1ccccc1	-1% (active)
Cc1cccc(-n2c(/C=C/c3ccccc3O)nc3ccccc3c2=O)c1	12% (inactive)
Nc1c(C(=O)Nc2cccc(Br)c2)sc2nc3c(cc12)N1CCC3CC1	63% (inactive)
CCOC(=O)c1ccc(NC(=O)c2sc3nc4c(cc3c2N)N2CCC4CC2)cc1	84% (inactive)
O=C(Nc1ccc(Cl)cc1C(=O)c1ccccc1)c1cc(Cl)cc(Cl)c1	140% (inactive)
CCCc1nc(SC)ncc1C(=O)Nc1ccc(Cl)cc1C(=O)c1ccccc1	84% (inactive)
O=C(c1ccc2c(c1)N(Cc1ccc(F)cc1Cl)C(=O)c1ccccc1S2)N1CCC2(CC1)OCCO2	78% (inactive)
O=S1(=O)N(Cc2ccccc2Cl)CCCN1Cc1ccccc1Cl	-4% (active)
COc1ccc(CC2C(=O)N(C)C(=O)N(C)C2=O)cc1	112% (inactive)
Cc1ccccc1-n1c(/C=C/c2ccc(N(C)C)cc2)nc2ccccc2c1=O	7% (active)
O=C(Nc1ccc(Br)cc1C(=O)c1ccccc1Cl)c1ccccc1F	76% (inactive)
Nc1c(C(=O)Nc2ccc(Cl)cc2)sc2nc3c(cc12)N1CCC3CC1	95% (inactive)
COC(=O)C1=C(C)OC(N)=C(C#N)C12C(=O)Nc1ccc(C)cc12 (stereo unspecified)	96% (inactive)
